The values below come from PubChem BioAssay AID1533 (PCMD, 2009).

The test addresses dTDP-4-dehydrorhamnose reductase (Mycobacterium tuberculosis (strain ATCC 25618 / H37Rv)) + dTDP-4-dehydrorhamnose 3,5-epimerase (Mycobacterium tuberculosis (strain ATCC 25618 / H37Rv)) (UniProt P9WH09+P9WH11). Description: M. tuberculosis RmlC/RmlD coupled enzyme inhibitors, primary screen, biochemical, compound mixtures, 384-well, from 1536-well plates (AID 1533). Conditions: RmlC+RmlD coupled enzyme assay, percent inhibition, primary screen in compound mixtures, stronger effect = higher value.

The mark [1] stands for this setting: measured here: mean retest inhibition, at 5.5 µM.

Out of some 160,000 compounds screened, about 45 (0.03%) were called active. Rule as the data show it: active = inhibition mostly above about 34% (no sharp cut-off); inconclusive = no clear call, values can overlap the other calls; inactive = mostly below about 22%. This excerpt belongs to a sample that is enriched for actives.

Chain of dTDP-4-dehydrorhamnose reductase (Mycobacterium tuberculosis (strain ATCC 25618 / H37Rv)) + dTDP-4-dehydrorhamnose 3,5-epimerase (Mycobacterium tuberculosis (strain ATCC 25618 / H37Rv)) (P9WH09 whole entry, looked up): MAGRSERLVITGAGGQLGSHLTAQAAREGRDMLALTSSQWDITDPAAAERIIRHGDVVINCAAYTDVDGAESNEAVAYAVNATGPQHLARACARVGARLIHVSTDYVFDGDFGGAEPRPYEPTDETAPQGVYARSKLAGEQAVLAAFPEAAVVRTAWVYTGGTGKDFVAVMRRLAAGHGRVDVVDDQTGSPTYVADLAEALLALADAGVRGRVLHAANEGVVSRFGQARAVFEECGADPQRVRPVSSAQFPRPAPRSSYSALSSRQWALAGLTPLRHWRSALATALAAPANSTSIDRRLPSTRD
Chain of dTDP-4-dehydrorhamnose reductase (Mycobacterium tuberculosis (strain ATCC 25618 / H37Rv)) + dTDP-4-dehydrorhamnose 3,5-epimerase (Mycobacterium tuberculosis (strain ATCC 25618 / H37Rv)) (P9WH11 whole entry, looked up): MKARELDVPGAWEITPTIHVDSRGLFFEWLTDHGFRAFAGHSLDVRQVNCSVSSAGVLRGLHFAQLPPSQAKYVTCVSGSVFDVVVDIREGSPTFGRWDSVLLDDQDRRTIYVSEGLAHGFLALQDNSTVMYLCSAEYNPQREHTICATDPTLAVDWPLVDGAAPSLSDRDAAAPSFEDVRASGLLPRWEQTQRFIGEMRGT

With `O=C(Nc1nc2ccc([N+](=O)[O-])cc2s1)c1ccncc1`, the inhibition (at 3.6 µM) was 8.08% (inactive).
Same read-out and setting: then `OCC1(Cc2ccccc2C(F)(F)F)CCN(Cc2ccncc2)CC1`, with 9.49% (inactive).
Same read-out and setting: under `COc1ccc(C)cc1NC(=O)c1ccc(-c2ccc(C(C)=O)cc2)o1` stands 6.7% (inactive).
Still for that read-out and setting: under `COc1ccc(N(Cc2ccccc2)S(=O)(=O)c2cccc(C(=O)O)c2)cc1` stands 1.87% (inactive); under `COc1ccc(NC(=O)CSc2ncnc3[nH]ncc23)cc1`, -14.6% (inactive).
Regarding `COc1ccc2[nH]c(=S)cc(C)c2c1`, the inhibition (at 3.6 µM) is 1.84% (inactive).
The same measure, in the same setting: then `Cc1nc2nc(SCC(=O)c3ccccc3)[nH]c2cc1Br`, with 4.73% (inactive).
Consider `CC(C)=C(NC(=O)c1ccccc1)C(=O)N/N=C(\C)c1ccccc1O`, for which the inhibition reads like this: (at 3.6 µM) 51.8% (active); under setting [1], 31.3%.
Turning to `O=C(Nc1ccc(-c2ccc3nncn3n2)cc1)C1CCCCC1`, the inhibition (at 3.6 µM) is -6.47% (inactive).
Still for that read-out and setting: under `COc1cccc(C(=O)n2ccc(-c3cccs3)n2)c1` stands 2.94% (inactive); under `CCOC(=O)COc1nc(C)cc(C(F)(F)F)c1C#N`, 2.06% (inactive).
Turning to `CCC(O)C1CCN(Cc2cn(-c3ccc(OC)cc3)nc2-c2cccc(F)c2)CC1` (stereo unspecified), under “at 3.6 µM”, the inhibition was -7.8% (inactive).
Consider `O=C1/C(=C/c2cccs2)SC(=S)N1C1CCS(=O)(=O)C1` (stereo unspecified), for which, under “at 3.6 µM”, the inhibition was 1.03% (inactive).
The same measure, in the same setting: then `CN(c1ccccc1)S(=O)(=O)c1cc(C(=O)OCC(=O)N2CCN(C(=O)c3ccco3)CC2)ccc1Cl`, with 3.76% (inactive).
Same read-out and setting: then `CSc1ccccc1NC(=O)CN(C)CC(=O)Nc1cccc(Br)c1`, with 6.55% (inactive); and `O=C(CCCl)Nc1ccc(S(=O)(=O)NCc2ccco2)cc1`, with 4.49% (inactive).
Still for that read-out and setting: then `COc1ccccc1Cn1c(CO)nc2ccccc21`, with 17.8% (inactive).
Turning to `CN(C)c1ccc(/C=C/C(=O)c2ccc(O)cc2)cc1[N+](=O)[O-]`, the inhibition is, setting by setting: (at 3.6 µM) 44.3% (inactive); under setting [1], 5.01%.
In the case of `CCn1c(SCC(=O)Nc2sc(C)c(C)c2C#N)nnc1C1CC1`, the inhibition (at 3.6 µM) was -13.3% (inactive).
On the same count and under the same terms, under `CC1CC1C(=O)OCC(=O)c1c(N)n(C)c(=O)n(C)c1=O` (stereo unspecified) stands -8.03% (inactive); under `NS(=O)(=O)c1ccc(NC(=S)NC(=O)c2cccc(Br)c2)cc1`, 4.21% (inactive); under `CCn1c2ccccc2c2cc(NC(=O)Nc3ccc([N+](=O)[O-])cc3C)ccc21`, 14.1% (inactive).
Same read-out and setting: then `O=C(NCc1cccnc1)C(=O)Nc1nc(-c2ccccc2)cs1`, with -5.87% (inactive); and `O=[N+]([O-])c1ccc(N=Cc2c(O)ccc3ccccc23)cc1`, with -17.6% (inactive); and `Cn1nc(C(C)(C)C)c([N+](=O)[O-])c1C(N)=O`, with 11.8% (inactive).
For `Oc1oc(-c2ccccc2Br)nc1/C=N/c1ccccn1`, the inhibition (at 3.6 µM) was 2.05% (inactive).
As to `O=c1ccnc(Nc2ccc(Cl)cc2)[nH]1`, the inhibition (at 3.6 µM) is 6.37% (inactive).
On the same count and under the same terms, then `CC1=NN(c2ccccc2)C(=O)C1C(=O)c1ccc([N+](=O)[O-])cc1` (stereo unspecified), with 4.71% (inactive); and `O=C(COC(=O)c1ccc(Cl)nc1)NCc1cccs1`, with -9.13% (inactive); and `COCCSc1nnc(NC(=O)c2cc(OC)c(OC)cc2[N+](=O)[O-])s1`, with 15.5% (inactive).
On the same count and under the same terms, then `O=S(=O)(NCCc1csc(-c2ccccc2)n1)c1cccnc1`, with 4.16% (inactive); and `CC(=O)Nc1ccc(CC#N)cc1`, with -7.92% (inactive); and `COc1ccc(NC(=O)C2CCC(CNc3c(N4CCCCC4)c(=O)c3=O)CC2)c(OC)c1` (stereo unspecified), with 1.5% (inactive).
On the same count and under the same terms, then `O=c1[nH]c(CSc2ccccc2)nc2c1oc1ccccc12`, with 2.42% (inactive); and `CCN1C(=O)/C(=c2\s/c(=C3\Sc4ccccc4N3C)c(=O)n2C)N(C)C1=S`, with -7.72% (inactive); and `O=C(Nc1ccccc1F)c1ccc(Cn2cc(Br)cn2)cc1`, with -3.16% (inactive).
Take `Cc1cc(Nc2ccc(N3CCOCC3)cc2)c2cccc(C)c2n1`: the inhibition is, setting by setting: (at 3.6 µM) 35.8% (inactive); under setting [1], -6.33%.
Consider `Cc1ccc(/C=N/NC(=O)CSc2ccccn2)o1`, for which the inhibition was 70% (inactive) (at 3.6 µM) and -5.62% under setting [1].
For `Cc1ccc(CSc2nc3[nH]ncc3c(=O)[nH]2)cc1`, the inhibition (at 3.6 µM) is 65.1% (inactive) and the inhibition under setting [1] came to 4.96%.
For the compound `CCOC(=O)c1ccc(S(=O)(=O)N(CCO)Cc2cc3cc(OC)c(OC)cc3[nH]c2=O)cc1`, the inhibition (at 3.6 µM) is -8.54% (inactive).
The same measure, in the same setting: under `CCOC(=O)C(CC)/C(C)=N\NC(=O)c1cccc(C)c1` (stereo unspecified) stands 9.71% (inactive); under `CN1CCN(C2=NCCO2)CC1`, -5.76% (inactive); under `C=CCN1C(=O)C(O)(CC(=O)c2ccccn2)c2ccccc21` (stereo unspecified), -20.3% (inactive).
The same measure, in the same setting: under `CN(C)CCOc1cccc(Br)c1` stands 11.8% (inactive).
The same measure, in the same setting: then `CCN1CCc2nc(NC(=O)c3cc(F)c(F)cc3Cl)sc2C1`, with -6.97% (inactive).
In the case of `O=C(CCS(=O)(=O)c1ccccc1Cl)Nc1ccc(S(=O)(=O)Nc2ncccn2)cc1`, the inhibition (at 3.6 µM) was 10% (inactive).

As a reminder, the inhibition is the relative decrease from the control value, in per cent.
